Screening data (PubChem)
Cruzain inh Det: inhibitors of Trypanosoma cruzi cruzain with detergent; 200,000 tested, 0.43% active; purified cruzain, Z-FR-AMC fluorescence, 0.01% Triton; P25779; Potency, µM, for the others: max response, negative = inhibition, most hits filed as inhibitors; active = well fitted curve in the direction sought with a large enough effect; inconclusive = small, poorly fitted or top-dose-only effect, or another doubt; inactive = no such curve, though single readings can be large; an effect the other way counts as inactive or inconclusive;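 also: potency is read from the fitted curve at half-maximal effect; plate controls were neutral wells for no effect and buffer without enzyme for full effect; nearly all actives have a fitted effect of over 40% in size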
Target sequence (P25779 123-467 limits assumed): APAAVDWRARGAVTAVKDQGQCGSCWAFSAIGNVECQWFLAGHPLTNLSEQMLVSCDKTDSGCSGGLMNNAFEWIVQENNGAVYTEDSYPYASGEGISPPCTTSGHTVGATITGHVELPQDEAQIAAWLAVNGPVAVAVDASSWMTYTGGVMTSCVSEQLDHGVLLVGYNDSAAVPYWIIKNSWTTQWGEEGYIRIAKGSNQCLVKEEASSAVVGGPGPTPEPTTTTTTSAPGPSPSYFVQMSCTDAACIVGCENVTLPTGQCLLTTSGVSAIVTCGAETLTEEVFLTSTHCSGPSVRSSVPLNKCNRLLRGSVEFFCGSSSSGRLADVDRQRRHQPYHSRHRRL
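Steps: dispense cruzain (1.5 nM final) in acetate buffer pH 5.5 with DTT and 0.01% Triton X-100; pin-transfer compounds; incubate 15 min RT; add Z-FR-AMC (2 uM final); read fluorescence every 30 s, using the 60 s intensity change.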
NS1 inh: blocks influenza NS1 protein function; AID 2326; Potency, µM (doses to about 46.1 µM), without a hit: at the highest dose activity, positive = more growth; 270,000 tested, 0.4% active; also: potency is read from the fitted curve at half-maximal effect; actives are rising curves; nearly all actives have a fitted effect of over 50% in size
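Recovery from NS1-induced slow growth read by OD600 in budding yeast switched to galactose assay medium (pH 6.0, -URA) at 1:100 dilution. Compound 23 nl per well; the matching strain lacking NS1 serves as control.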
Cruzain inh noDet: inhibitors of Trypanosoma cruzi cruzain without detergent; purified cruzain, Z-FR-AMC fluorescence, no detergent; Potency, µM, for inactives: max response, negative = inhibition, hits mostly inhibitors; 200,000 tested, 2.3% active; active = well fitted curve in the direction sought with a large enough effect; inconclusive = small, poorly fitted or top-dose-only effect, or another doubt; inactive = no such curve, though single readings can be large; an effect the other way counts as inactive or inconclusive;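 also: potency is read from the fitted curve at half-maximal effect; plate controls were enzyme without inhibitor for no effect and buffer without enzyme for full effect; nearly all actives have a fitted effect of over 40% in size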
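Purified cruzain at 1.5 nM, pre-incubated 15 min with compound at room temperature in 100 mM sodium acetate pH 5.5, 5 mM DTT, 0.00005% Triton X-100. Reaction started with 2 uM Z-FR-AMC; AMC fluorescence increase over 60 s gives rate.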
NS1 inh valid: influenza NS1 function inhibition validation; 1,400 tested, under 10 active; activity change, negative = inhibition, % at 32.9 µM; shares compounds with NS1 inh; influenza NS1 function cell assay, 15-point titration; AID 492980; also: 0% is about no effect
Flu PR8 replic: influenza NS1 inhibitors: inhibition of influenza A/PR/8/34 replication. 95 tested, 30% active. virus titer (log TCID50), log10 TCID50 at 5 µM. shares compounds with NS1 inh. MDCK infected influenza A/PR/8/34, virus titer TCID50; stronger effect = lower value; call rule not given here
* marks the source's active call; other numbers are inactive results; u = inconclusive; x = no result shown. The full list was thinned out, with hits kept by preference. Unless noted, calls follow the shape of the full dose curve.

SMILES	Cruzain inh Det	NS1 inh	Cruzain inh noDet	NS1 inh valid	others
Cc1ccc(-c2csc(=Nc3ccc(F)cc3)n2Cc2ccc3c(c2)OCO3)cc1C	-6.8%	x	-11.5%	x
CCOc1ccc(NC(=O)CN2C(=O)C(c3ccccc3)=NC23CCCCCC3)cc1	0.8%	x	20.1%	x
CCN(CC)CC[n+]1ccc2c(C)c3[nH]c4ccc(O)cc4c3c(C)c2c1	4.9%	-36.7%	4.0%	x
COc1ccc(CCNC(=O)Cn2c(=O)nc(-c3ccccc3)c3cc(Cl)ccc32)cc1OC	0.4%	x	1.0%	x
O=C(CCSc1ccc(Cl)cc1)NC1CCCCC1	6.5%	u	-2.5%	-1.2
O=C(COC(=O)c1sc2ccccc2c1Cl)Nc1ncc(Cl)cc1Cl	-4.6%	11.2%	u	x
Cc1ccc(S(=O)(=O)Nc2ccccc2-c2ccccc2NS(=O)(=O)c2ccc(C)cc2)cc1	-7.1%	10µM*	-3.1%	-35.2	Flu PR8 replic=8.5
N#CC(C#N)=NNc1ccc2cn[nH]c2c1	-17.5%	-5.6%	u	x
N#CC1=C(S)N=C(N)C(c2nc(-c3ccccc3)cs2)C12CCCC2 (configuration not stated)	-0.8%	21.9%	u	x
Cc1cccc(C)c1NC(=O)Cn1c(SCC(=O)NCc2ccccc2)nc2ccccc21	0.0%	x	-1.5%	x
O=C1c2ccccc2C(=O)N1OS(=O)(=O)c1ccc(F)cc1	x	9.2%	x	x
c1ccsc1	0.5%	x	7.6%	x
CCn1c(C(=O)NCc2ccccc2Br)cc2oc3ccccc3c21	-6.6%	x	u	x
CCOC(=O)C1CCN(C(=O)c2cnn(-c3ccc(F)cc3)c2-n2cccc2)CC1	-3.0%	x	12.3%	x
COc1ccc(OC)c(/C=C2\N=C(c3ccccc3)OC2=O)c1	x	1.4%	x	x
Cc1nc2ccccc2c(=O)n1NC(=O)c1c(O)c2c(n(CC(C)C)c1=O)CCCC2	-9.5%	-120.8%	-3.2%	x
Cc1ccc(S(=O)(=O)N(Cc2ccccc2)c2ccccc2C(=O)NCc2ccco2)cc1	-2.4%	-45.1%	7.0%	x
O=C(Nc1ccccc1)c1nc2ccccc2s1	-7.0%	3.0%	-4.9%	x
COc1cccc(/C=N/Nc2ccc([N+](=O)[O-])cn2)c1O	x	-65.5%	x	x
COc1cccc(-n2c(SCc3cc(=O)oc4cc(O)c(O)cc34)nc3ccccc3c2=O)c1	-14.6%	u	25.1µM*	-15.4
O=C(/C(=N/N=C/c1ccc(O)c(O)c1O)c1ccccc1)c1ccccc1	-11.9%	3.16µM*	-15.2%	u
Cc1cc(C(=O)Nc2sc3c(c2C#N)CCC(C)C3)no1 (configuration not stated)	-1.7%	-6.1%	-7.0%	x
CC(C)c1nc(N2CCN(C(=O)c3ccccc3)CC2)c(C#N)c2c1COC(C)(C)C2	-8.9%	-67.2%	10.7%	x
O=S1(=O)c2cccc3cccc(c23)N1Cc1ccc(-c2nnco2)cc1	-3.5%	-19.7%	-19.9%	x
O=C(N/N=C/c1cn(Cc2ccccc2)c2ccccc12)c1cc(O)cc(O)c1	x	14.1µM*	x	-2.5
SMILES	Cruzain inh Det	NS1 inh	Cruzain inh noDet	NS1 inh valid	others
O=C(CSc1nc2ccccc2c(=O)n1-c1ccccc1Cl)Nc1cccc(S(=O)(=O)N2CCOCC2)c1	-4.1%	11.2µM*	u	24.3	Flu PR8 replic=6.66*
CCOC(=O)N1CCN(S(=O)(=O)c2ccc(C(=O)NNc3nc4c(C)cccc4s3)cc2)CC1	-2.6%	10µM*	-2.2%	u
O=C(c1ccco1)N(Cc1ccc2c(c1)OCO2)Cc1cc2cc3c(cc2[nH]c1=O)OCO3	x	1.6%	x	x
Cc1cccc(C(=O)NCc2nc3ccccc3n2Cc2ccccc2Cl)c1	-14.9%	x	16.1%	x
COc1cc(/C=C2\C(=O)NC(=O)N(c3ccccc3)C2=O)cc(OC)c1OC	3.9%	7.94µM*	0.7%	11.2
CCC(=O)Nc1nnc(SCc2cccc(F)c2)s1	x	-6.1%	x	x
O=C(Cn1cc(/C=N/NC(=O)c2cccc3ccccc23)c2ccccc21)Nc1ccc(F)cc1	x	10µM*	x	7.9
CCCn1c(C)cc(C(=O)CSc2nc3ccccc3c(=O)n2Cc2ccco2)c1C	-4.4%	8.91µM*	-21.2%	-15.2
COc1ccccc1NC(=O)Cn1c(=O)n(CCc2c[nH]c3ccccc23)c(=O)c2cccnc21	-3.2%	11.2µM*	20µM*	25.6
O=C(N/N=C/c1cc2ccccc2[nH]1)c1ccccc1Cl	x	u	x	-11.0
O=C(CSc1nnc2ccccn12)Nc1cccc(S(=O)(=O)N2CCOCC2)c1	2.2%	7.0%	-1.1%	x
Cc1nc2cnc(N3CCN(C)CC3)nc2n(Cc2ccc(F)cc2)c1=O	-5.4%	x	-4.8%	x
CNC(=O)c1ccccc1S(=O)(=O)c1ccccc1C#N	1.2%	u	0.8%	22.5
CCN1C(=O)/C(=C2/Sc3ccccc3N2CC)SC1=S	x	-2.3%	x	x
CCOCCCNS(=O)(=O)c1ccc(NC(=O)Cc2c(F)cccc2Cl)cc1	x	u	x	-14.1	Flu PR8 replic=8.33
Cc1ccc(CNC(=O)CCCn2c(=O)c3ccccc3n(CC(=O)Nc3ccc(C)cc3)c2=O)cc1	-1.5%	x	-4.2%	x
Cc1ccc2cc(C3C(C#N)=C(N)Oc4c3ccc3cccnc43)c(=O)[nH]c2c1 (configuration not stated)	-7.3%	2.82µM*	-13.2%	8.1
O=c1cc(Cl)[nH]c(=O)n1Cc1ccccc1	x	1.5%	x	x
CC(C)CC(=O)C[C@H](O)C(Cl)(Cl)Cl	4.8%	-11.8%	3.7%	x
CC1CCN(C(=O)Cn2c(=O)oc3ccccc32)CC1	-0.6%	3.55µM*	-6.2%	-2.0
COC(=O)[C@H](COC(C)(C)C)NC(=O)O[C@@H]1C(=O)c2cc(OC)ccc2O[C@H]1c1cccc(OC)c1	-1.3%	x	-3.5%	x
COc1cccc(CN2C(=O)N(c3ccc(C)cc3)C(=O)C2CC(=O)Nc2cc(OC)cc(OC)c2)c1 (configuration not stated)	-6.0%	x	26.0%	x
Cc1cccc(NC(=O)CN2C(=O)COc3ccc(S(=O)(=O)N4CCC(C)CC4)cc32)c1C	-1.7%	x	-8.6%	x
C/C(=N/NC(=O)Cc1cc(=O)[nH][nH]1)c1ccc([N+](=O)[O-])cc1	-7.6%	12.6µM*	-3.0%	u
COc1ccc(-c2nn(-c3ccccc3)cc2/C=C2/SC(=S)N(CCC(=O)O)C2=O)c(C)c1	x	11.2µM*	x	u
Cc1c(/C=N/NC(=O)c2ccc(O)cc2)c2ccccn2c1C(=O)c1ccc(F)cc1	-3.0%	8.91µM*	u	-7.8
CC(=O)N1N=C(c2ccccc2)CC1c1ccc(F)cc1 (configuration not stated)	x	-7.6%	x	x
Cc1cccc(C)c1NC(=O)c1cn(-c2ccccc2)nc1-c1ccccc1	-6.5%	-1.1%	4.1%	x
Cc1ccc(NC(=O)/C(C#N)=C/c2cc(C)n(-c3ccc(Br)cc3)c2C)cc1C	-2.2%	x	6.5%	x
